These results are taken from the supplement of paper PMC13380429.

For assay [1], the system named is Vero E6 infected with SARS-CoV-2. The assay is described as follows: morphology score (similarity to uninfected cells); higher = more like uninfected cells. As to conditions: 24 h.
Assay [2] shares this test system. The assay is described as follows: SARS-CoV-2 infection rate relative to infected DMSO; higher = more infection, active = 60 or less. The following applies: 24 h.

`Cc1ccc(NC(=O)Nc2cc(C(F)(F)F)ccc2F)cc1Nc1ccc2c(c1)NC(=O)/C2=C\c1ccc[nH]1` (10 µM) had a morphology score in assay [1] of 0.567. Also, in assay [2], the SARS-CoV-2 infection rate was 51.5% (active).

`O=C(/C=C\n1cnc(-c2cc(C(F)(F)F)cc(C(F)(F)F)c2)n1)NNc1cnccn1` [selinexor] (10 µM) came in with a morphology score in assay [1] of -0.235. Besides, in assay [2], the SARS-CoV-2 infection rate is 106% (inactive).

In assay [1], `N#Cc1cnc2cnc(NCc3cccnc3)cc2c1Nc1ccc(F)c(Cl)c1` (10 µM) gave a morphology score of 0.0314. Moreover, the SARS-CoV-2 infection rate in assay [2] is 102% (inactive).

Compound `Cc1ccc(NC(=O)c2cccc(C(C)(C)C#N)c2)cc1Nc1ccc2ncn(C)c(=O)c2c1` (0.833333 µM) yielded a morphology score in assay [1] of -0.0585. The SARS-CoV-2 infection rate in assay [2] is 93.5% (inactive).

For `CCOc1cc(N2CCC(O)CC2)ccc1Nc1ncc2c(n1)N(C)c1ccccc1C(=O)N2C` (0.833333 µM), the morphology score in assay [1] is -0.0631. Moreover, in assay [2], the SARS-CoV-2 infection rate was 114% (inactive).

For `O=C(Cn1c(=O)sc2ccc(Cl)cc21)N1CCN(CCO)CC1` [tiaramide] (10 µM), in assay [1], the morphology score worked out at 0.00737. In addition, the SARS-CoV-2 infection rate in assay [2] is 104% (inactive).

Turning to `Cc1cn(C[C@H](N)C(=O)O)c(=O)n(Cc2ccsc2C(=O)O)c1=O` (10 µM), in assay [1], the morphology score was -0.0699. The SARS-CoV-2 infection rate in assay [2] is 96.5% (inactive).

`COc1ccc(CN(C(=O)[C@@H](N)Cc2c(C)cc(C(N)=O)cc2C)[C@@H](C)c2ncc(-c3ccccc3)[nH]2)cc1C(=O)O` [eluxadoline] (10 µM) returned a morphology score in assay [1] of 0.15. For the same compound, the SARS-CoV-2 infection rate in assay [2] was 117% (inactive).

As to `CC(=O)c1ccc(S(=O)(=O)NC(=O)NC2CCCCC2)cc1` [acetohexamide] (10 µM), the morphology score in assay [1] worked out at 0.11. The SARS-CoV-2 infection rate in assay [2] is 100% (inactive).

The compound `OCCN1CCN(CCCN2c3ccccc3C=Cc3ccccc32)CC1` [opipramol] (10 µM) registered a morphology score in assay [1] of 0.237. Further, in assay [2], the SARS-CoV-2 infection rate was 102% (inactive).

Regarding `O=C(CC1NCCCC1O)Cn1cnc2cc(Br)c(Cl)cc2c1=O` (configuration not stated) [halofuginone] (0.833333 µM), the morphology score in assay [1] was -0.082. Moreover, the SARS-CoV-2 infection rate in assay [2] is 99.5% (inactive).

In the case of `C[C@H]1O[C@H](O[C@H]2[C@H](O)[C@@H](O)[C@@H](O[C@H]3[C@H](O)[C@@H](O)C(O)O[C@@H]3CO)O[C@@H]2CO)[C@H](O)[C@@H](O)[C@@H]1N[C@H]1C=C(CO)[C@@H](O)[C@H](O)[C@H]1O` (some centres not stated) [acarbose] (10 µM), in assay [1], the morphology score amounted to 0.085. In addition, in assay [2], the SARS-CoV-2 infection rate is 100% (inactive).

`COc1ccc(C(=O)c2c(C)n(CCN3CCOCC3)c3ccccc23)cc1` [pravadoline] (10 µM) showed a morphology score in assay [1] of 0.0547. Besides, the SARS-CoV-2 infection rate in assay [2] is 106% (inactive).

Compound `Nc1nc(Nc2ccccc2)nc2c1ncn2[C@@H]1O[C@H](CO)[C@@H](O)[C@H]1O` (10 µM) returned a morphology score in assay [1] of 0.144. Further, in assay [2], the SARS-CoV-2 infection rate was 102% (inactive).

Consider `COc1cccc(-c2cc(=O)c3ccccc3o2)c1N` (10 µM), for which the morphology score in assay [1] is -0.25. The SARS-CoV-2 infection rate in assay [2] is 118% (inactive).

For the compound `CN1[C@@H]2CC[C@H]1C[C@@H](OC1c3ccccc3CCc3ccccc31)C2` [deptropine] (0.833333 µM), in assay [1], the morphology score was determined as 0.24. Also, the SARS-CoV-2 infection rate in assay [2] was 100% (inactive).

`FC(F)c1nc2ccccc2n1-c1nc(N2CCOCC2)nc(N2CCOCC2)n1` (10 µM): the morphology score in assay [1] is -0.0463. Besides, the SARS-CoV-2 infection rate in assay [2] is 108% (inactive).

For the compound `C=CC[C@]1(O)CC[C@H]2[C@@H]3CCC4=CC(=O)CCC4=C3C=C[C@@]21C` [altrenogest] (10 µM), the morphology score in assay [1] is 0.0206. Moreover, the SARS-CoV-2 infection rate in assay [2] was 105% (inactive).

In assay [1], `C[C@H](CCC(=O)O)[C@H]1CC[C@H]2[C@@H]3CC[C@@H]4C[C@H](O)CC[C@]4(C)[C@H]3CC[C@]12C` [lithocholic-acid] (10 µM) yielded a morphology score of 0.0318. The SARS-CoV-2 infection rate in assay [2] is 110% (inactive).

Regarding `OC[C@H]1O[C@H](O[C@H]2[C@H](O)[C@@H](O)[C@H](O)O[C@@H]2CO)[C@H](O)[C@@H](O)[C@@H]1O` [D-(+)-maltose] (10 µM), the morphology score in assay [1] was found to be 0.129. In addition, the SARS-CoV-2 infection rate in assay [2] was 86% (inactive).

On to `CC(C)(C)S(=O)(=O)N[C@H]1CC[C@H](C(=O)Nc2ccc(C(F)(F)F)cn2)CC1` [velneperit] (10 µM), for which, in assay [1], the morphology score was -0.0103. The SARS-CoV-2 infection rate in assay [2] is 115% (inactive).

As to `COc1ccc2c(c1OC)C(=O)O[C@@H]2[C@H]1c2c(cc3c(c2OC)OCO3)CCN1C` [noscapine] (10 µM), the morphology score in assay [1] was -0.105. In assay [2], the SARS-CoV-2 infection rate was 104% (inactive).

`COc1ccc(/C=C/C(=O)/C=C(O)/C=C/c2ccc(OC)c(OC)c2)cc1OC` (10 µM) yielded a morphology score in assay [1] of 0.335. Further, the SARS-CoV-2 infection rate in assay [2] was 80.5% (inactive).

The compound `CCN1CCN(Cc2ccc(Nc3ncc(F)c(-c4cc(F)c5nc(C)n(C(C)C)c5c4)n3)nc2)CC1` [abemaciclib] (10 µM) showed a morphology score in assay [1] of 0.0416. In assay [2], the SARS-CoV-2 infection rate was 107% (inactive).

As to `CC(C)=CCC[C@](C)(O)[C@@H]1CC=C(C)CC1` [levomenol] (10 µM), the morphology score in assay [1] is -0.0548. Also, the SARS-CoV-2 infection rate in assay [2] was 104% (inactive).

On to `O=C(NC1CCC1)c1ccc(C#Cc2cccc(F)c2)nc1` (10 µM), for which, in assay [1], the morphology score came to 0.0178. Besides, the SARS-CoV-2 infection rate in assay [2] was 99% (inactive).
